In ChEMBL document CHEMBL3988442, “University of Dundee, Small-Polar-MMV Screening Library” (2021) one finds Percent Effect data, which are given here for eleven compounds.

For some of these results: Results with a measured potency or affinity are listed apart.

Common to all, as to design: scale not given: direction of the effect not stated beside the values
Assay [1] has as its target Protein translocase subunit SecA (Escherichia coli (strain K12)) (UniProt P10408). Kind of assay: Assay to Identify E. coli SecA ATPase Inhibitors. Format: functional. The conditions noted are these: 30 µM.
The target in assay [2] is T1, Ubiquitin-activating enzyme e1, putative (Leishmania donovani (strain BPK282A1)) (UniProt E9BSI1).
T1 sequence (whole entry): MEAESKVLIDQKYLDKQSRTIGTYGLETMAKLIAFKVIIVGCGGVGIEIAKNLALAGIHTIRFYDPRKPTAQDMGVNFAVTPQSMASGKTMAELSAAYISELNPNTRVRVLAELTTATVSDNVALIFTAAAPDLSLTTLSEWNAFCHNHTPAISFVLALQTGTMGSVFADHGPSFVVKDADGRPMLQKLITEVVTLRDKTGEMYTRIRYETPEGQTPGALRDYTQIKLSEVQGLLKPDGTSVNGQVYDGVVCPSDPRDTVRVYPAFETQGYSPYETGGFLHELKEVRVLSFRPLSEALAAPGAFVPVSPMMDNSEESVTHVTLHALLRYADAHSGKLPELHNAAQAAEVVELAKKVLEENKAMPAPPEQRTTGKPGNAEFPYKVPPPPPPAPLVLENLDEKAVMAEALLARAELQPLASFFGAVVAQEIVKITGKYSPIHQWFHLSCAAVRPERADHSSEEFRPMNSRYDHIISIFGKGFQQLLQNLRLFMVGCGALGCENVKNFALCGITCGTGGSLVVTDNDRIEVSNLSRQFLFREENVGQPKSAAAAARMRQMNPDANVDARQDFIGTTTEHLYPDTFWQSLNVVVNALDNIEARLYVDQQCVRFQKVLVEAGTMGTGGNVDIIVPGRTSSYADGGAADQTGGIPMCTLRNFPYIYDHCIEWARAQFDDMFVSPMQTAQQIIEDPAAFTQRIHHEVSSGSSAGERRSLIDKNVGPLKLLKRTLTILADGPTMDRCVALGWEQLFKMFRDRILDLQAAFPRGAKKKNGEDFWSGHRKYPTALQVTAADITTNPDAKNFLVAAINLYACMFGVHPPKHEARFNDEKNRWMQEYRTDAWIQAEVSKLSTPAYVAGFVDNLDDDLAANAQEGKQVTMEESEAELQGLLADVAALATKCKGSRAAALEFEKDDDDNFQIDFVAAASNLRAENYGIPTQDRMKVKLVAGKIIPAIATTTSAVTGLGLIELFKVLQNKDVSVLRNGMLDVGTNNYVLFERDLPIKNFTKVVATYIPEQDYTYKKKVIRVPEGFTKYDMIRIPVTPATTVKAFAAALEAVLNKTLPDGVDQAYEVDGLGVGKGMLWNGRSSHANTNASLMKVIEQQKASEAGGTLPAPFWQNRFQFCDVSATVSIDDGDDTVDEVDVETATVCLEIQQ
Kind of assay: Leishmania donovani Ubiquitin Activating Enzyme (LdE1). It is filed as functional. The conditions noted are these: 30 µM.

The target in assay [3] is AMP-activated protein kinase, AMPK (Homo sapiens) (UniProt P54646+O43741+P54619+Q9UGJ0+Q9Y478+Q13131+Q9UGI9). Kind of assay: AMP-dependent Kinase enzyme assay. An in vitro enzyme assay that detects ADP turnover that is directly proportional to AMPK activity. This uses naive AMPK that is activated during the assay with MK-8722. Format: functional. The conditions noted are these: 30 µM.

Assay [4] has as its target Sialic acid-binding Ig-like lectin 9 (Homo sapiens) (UniProt Q9Y336). Kind of assay: Hs-Siglec9 ALPHAscreen SOP 20170721. The conditions noted are these: 10 µM.
Another assay has as its system Trypanosoma cruzi. Kind of assay: Trypanosoma cruzi phosphomannomutase and mannose-1-phosphate guanylyltransferase assay. It is filed as functional. Conditions: 10 µM.
Assay [5] concerns the target T2, Arginase-2, mitochondrial (Homo sapiens) (UniProt P78540).
T2 sequence (whole entry): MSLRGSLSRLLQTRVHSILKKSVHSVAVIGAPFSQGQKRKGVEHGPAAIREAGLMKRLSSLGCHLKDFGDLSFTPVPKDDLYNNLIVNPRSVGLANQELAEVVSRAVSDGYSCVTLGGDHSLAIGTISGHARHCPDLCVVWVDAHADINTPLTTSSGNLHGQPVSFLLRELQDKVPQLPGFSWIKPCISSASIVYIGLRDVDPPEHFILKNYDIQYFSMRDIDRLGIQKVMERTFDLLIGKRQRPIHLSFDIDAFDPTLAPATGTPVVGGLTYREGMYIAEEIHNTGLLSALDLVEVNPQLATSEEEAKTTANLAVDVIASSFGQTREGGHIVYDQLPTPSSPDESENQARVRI
Kind of assay: in vitro enzyme assay to detect the production of urea directly proportional to the activity of Arginase II. Also: in the data most compounds retested in dose-response had high values. It is filed as functional. The conditions noted are these: 33.3 µM.

Assay [6] addresses T3, Proteasome subunit beta (Trypanosoma cruzi) (UniProt O96673).
T3 sequence (whole entry): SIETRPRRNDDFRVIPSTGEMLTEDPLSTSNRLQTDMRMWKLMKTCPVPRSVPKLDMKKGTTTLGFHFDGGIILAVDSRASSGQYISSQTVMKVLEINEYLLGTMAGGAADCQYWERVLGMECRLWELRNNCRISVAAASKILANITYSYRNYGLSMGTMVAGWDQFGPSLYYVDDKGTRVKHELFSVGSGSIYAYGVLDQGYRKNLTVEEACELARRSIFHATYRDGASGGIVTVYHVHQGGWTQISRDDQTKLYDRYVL
Kind of assay: Trypanosoma cruzi proteasome chymotrypsin-like activity (TcProtChymo) assay. Also: in the data most compounds retested in dose-response had high values. The conditions noted are these: 9.37 µM. Format: functional.

For a further assay, the species on record is Homo sapiens. Kind of assay: To identify inhibition of the IFN signalling (Jak-Stat) pathway via expression of an eGFP reporter gene under the control of an IFN-stimulated response element (ISRE) containing MxA promoter. Format: functional. Conditions: 30 µM. For orientation: In a reporter assay the amount or activity of a reporter protein is the signal.

Assay [7] concerns the target T4, Tyrosyl-tRNA synthetase, putative (Trypanosoma cruzi (strain CL Brener)) (UniProt Q4DSP6).
T4 sequence (whole entry): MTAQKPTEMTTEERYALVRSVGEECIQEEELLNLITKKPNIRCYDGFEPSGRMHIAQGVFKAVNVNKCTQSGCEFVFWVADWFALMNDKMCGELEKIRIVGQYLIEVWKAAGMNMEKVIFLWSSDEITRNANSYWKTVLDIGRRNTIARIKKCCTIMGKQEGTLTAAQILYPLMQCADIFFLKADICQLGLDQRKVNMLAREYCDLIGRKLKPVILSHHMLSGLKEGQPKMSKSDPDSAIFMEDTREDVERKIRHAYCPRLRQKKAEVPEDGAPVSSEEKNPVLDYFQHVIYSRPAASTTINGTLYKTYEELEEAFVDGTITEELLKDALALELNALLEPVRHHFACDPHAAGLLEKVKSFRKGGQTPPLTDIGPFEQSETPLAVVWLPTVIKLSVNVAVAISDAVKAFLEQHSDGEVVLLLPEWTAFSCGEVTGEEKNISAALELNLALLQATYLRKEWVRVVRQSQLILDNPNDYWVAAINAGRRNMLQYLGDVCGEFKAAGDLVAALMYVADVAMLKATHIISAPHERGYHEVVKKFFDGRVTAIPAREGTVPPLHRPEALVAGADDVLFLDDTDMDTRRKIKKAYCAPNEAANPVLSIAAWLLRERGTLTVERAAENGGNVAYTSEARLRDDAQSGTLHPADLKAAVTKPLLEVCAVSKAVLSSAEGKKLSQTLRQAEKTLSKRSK
Kind of assay: Trypanosoma cruzi tyrosyl tRNA synthetase (TcYRS) _High Tyrosine SOP. Also: in the data most compounds retested in dose-response had high values. Conditions: 30 µM. Format: functional.

Assay [8] addresses T4, Tyrosyl-tRNA synthetase, putative (Trypanosoma cruzi (strain CL Brener)). Kind of assay: Trypanosoma cruzi tyrosyl tRNA synthetase (TcYRS) SOP. Format: functional. Conditions: 30 µM.
In assay [9] the target is Chromo domain-containing protein 1 (Saccharomyces cerevisiae (strain ATCC 204508 / S288c) (Baker's yeast)) (UniProt P32657). Kind of assay: ScCHD-1 Enzyme Inhibition Assay. Also: in the data most compounds retested in dose-response had high values. Format: functional. Conditions: 30 µM.
Chromo domain-containing protein 1 (Saccharomyces cerevisiae (strain ATCC 204508 / S288c) (Baker's yeast)), sequence (P32657 whole entry, the tested form may be a part): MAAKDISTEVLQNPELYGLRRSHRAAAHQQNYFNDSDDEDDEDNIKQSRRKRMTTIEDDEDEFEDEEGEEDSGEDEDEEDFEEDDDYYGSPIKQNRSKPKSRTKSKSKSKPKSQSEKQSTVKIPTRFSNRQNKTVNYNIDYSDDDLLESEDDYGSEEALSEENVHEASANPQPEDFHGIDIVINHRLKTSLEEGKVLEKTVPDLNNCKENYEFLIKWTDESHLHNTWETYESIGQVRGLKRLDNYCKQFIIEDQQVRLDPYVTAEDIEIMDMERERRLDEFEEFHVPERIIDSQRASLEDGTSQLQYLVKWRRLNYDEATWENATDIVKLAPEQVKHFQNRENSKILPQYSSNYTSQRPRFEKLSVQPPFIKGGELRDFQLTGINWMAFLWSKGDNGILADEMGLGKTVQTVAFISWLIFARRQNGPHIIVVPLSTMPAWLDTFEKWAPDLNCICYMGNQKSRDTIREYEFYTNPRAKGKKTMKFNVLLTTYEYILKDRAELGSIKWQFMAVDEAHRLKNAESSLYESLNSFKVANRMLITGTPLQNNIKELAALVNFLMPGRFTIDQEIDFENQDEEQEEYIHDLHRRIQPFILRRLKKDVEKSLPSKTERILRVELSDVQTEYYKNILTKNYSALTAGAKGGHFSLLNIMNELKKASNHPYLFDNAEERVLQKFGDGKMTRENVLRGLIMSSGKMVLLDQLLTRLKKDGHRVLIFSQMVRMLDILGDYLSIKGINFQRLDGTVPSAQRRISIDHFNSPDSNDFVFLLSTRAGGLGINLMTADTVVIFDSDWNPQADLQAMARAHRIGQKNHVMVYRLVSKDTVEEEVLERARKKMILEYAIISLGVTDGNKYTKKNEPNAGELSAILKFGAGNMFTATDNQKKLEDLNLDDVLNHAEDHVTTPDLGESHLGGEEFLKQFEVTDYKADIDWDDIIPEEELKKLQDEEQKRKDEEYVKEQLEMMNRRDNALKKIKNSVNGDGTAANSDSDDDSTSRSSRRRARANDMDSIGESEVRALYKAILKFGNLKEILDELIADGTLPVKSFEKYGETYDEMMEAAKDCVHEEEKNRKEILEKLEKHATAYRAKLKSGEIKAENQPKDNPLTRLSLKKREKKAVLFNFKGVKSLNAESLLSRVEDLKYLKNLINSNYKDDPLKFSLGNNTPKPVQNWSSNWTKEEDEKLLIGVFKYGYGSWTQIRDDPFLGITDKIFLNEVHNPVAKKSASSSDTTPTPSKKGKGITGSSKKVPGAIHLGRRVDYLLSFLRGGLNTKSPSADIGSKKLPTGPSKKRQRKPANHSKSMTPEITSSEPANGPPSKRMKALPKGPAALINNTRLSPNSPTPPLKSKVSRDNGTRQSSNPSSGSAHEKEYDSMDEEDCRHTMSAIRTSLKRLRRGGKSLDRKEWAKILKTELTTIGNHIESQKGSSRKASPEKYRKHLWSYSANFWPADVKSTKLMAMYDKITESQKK

Protein translocase subunit SecA (Escherichia coli (strain K12)), sequence (P10408 whole entry): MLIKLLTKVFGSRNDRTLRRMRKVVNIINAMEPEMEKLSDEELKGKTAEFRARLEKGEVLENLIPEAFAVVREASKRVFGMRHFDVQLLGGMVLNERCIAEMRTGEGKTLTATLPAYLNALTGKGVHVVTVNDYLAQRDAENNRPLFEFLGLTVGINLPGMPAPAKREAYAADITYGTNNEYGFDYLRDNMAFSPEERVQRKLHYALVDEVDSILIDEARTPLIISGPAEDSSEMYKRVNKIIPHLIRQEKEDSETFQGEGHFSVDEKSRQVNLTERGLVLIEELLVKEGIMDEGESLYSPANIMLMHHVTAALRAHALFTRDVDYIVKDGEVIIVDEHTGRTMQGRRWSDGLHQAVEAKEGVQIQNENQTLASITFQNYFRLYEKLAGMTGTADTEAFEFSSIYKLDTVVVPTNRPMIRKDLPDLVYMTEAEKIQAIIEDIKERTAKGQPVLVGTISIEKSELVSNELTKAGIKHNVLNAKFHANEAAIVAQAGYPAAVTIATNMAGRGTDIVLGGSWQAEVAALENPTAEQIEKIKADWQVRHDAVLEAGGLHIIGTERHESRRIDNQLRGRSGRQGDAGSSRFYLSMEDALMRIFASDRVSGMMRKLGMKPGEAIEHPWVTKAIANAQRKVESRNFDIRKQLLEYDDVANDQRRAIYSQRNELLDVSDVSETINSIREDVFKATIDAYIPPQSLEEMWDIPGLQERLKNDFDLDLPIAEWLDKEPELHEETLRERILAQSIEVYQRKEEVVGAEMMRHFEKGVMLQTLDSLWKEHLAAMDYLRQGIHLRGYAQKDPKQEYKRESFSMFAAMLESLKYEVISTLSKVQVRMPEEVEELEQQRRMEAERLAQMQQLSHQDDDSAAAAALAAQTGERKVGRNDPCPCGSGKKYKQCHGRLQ
Sialic acid-binding Ig-like lectin 9 (Homo sapiens), sequence (Q9Y336 whole entry): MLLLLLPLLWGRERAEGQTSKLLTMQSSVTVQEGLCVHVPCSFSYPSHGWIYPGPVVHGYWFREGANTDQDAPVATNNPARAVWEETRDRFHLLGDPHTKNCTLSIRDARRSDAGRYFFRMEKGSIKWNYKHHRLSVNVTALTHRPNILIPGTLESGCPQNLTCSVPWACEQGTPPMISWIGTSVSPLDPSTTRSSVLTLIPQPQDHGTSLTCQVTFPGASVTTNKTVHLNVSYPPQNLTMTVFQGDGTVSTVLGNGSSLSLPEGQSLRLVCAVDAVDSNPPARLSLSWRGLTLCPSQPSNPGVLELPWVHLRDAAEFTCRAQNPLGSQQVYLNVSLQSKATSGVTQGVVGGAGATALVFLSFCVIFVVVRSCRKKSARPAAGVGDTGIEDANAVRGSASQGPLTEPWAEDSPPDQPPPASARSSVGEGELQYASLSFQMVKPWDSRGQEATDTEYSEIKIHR

Regarding `COCc1c(C(=O)O)nnn1Cc1cccc(C(F)(F)F)c1`, the Percent Effect in assay [1] was -0.917%; in assay [2], 9.33%; in [3], -2.19%; in assay [4], 0.663%; in the assay with Trypanosoma cruzi it was -4.13%; in assay [5], -8.98%. The Percent Effect in assay [6] was 14.1%; in the assay filed under Homo sapiens it was 5.79%; in assay [7] it was 3.17%; in assay [8] it was 10.3%; in assay [9] it was -10.2%.

For the compound `COc1ccccc1CN1CC[C@]2(C[C@H](OC)CO2)C1`, the Percent Effect was -4.71% in assay [1]; 9.33% in [2]; 3.5% in assay [3]; 4.02% in assay [4]; -4.52% in the assay on Trypanosoma cruzi; -12.5% in assay [5]. Also, the Percent Effect in assay [6] is 15%; in the assay filed under Homo sapiens it was -8.4%; in [7], 5.29%; in assay [8], 7.69%; in assay [9], -5.98%.

With `COc1c(CNCc2cnn(C)c2)c(C(C)C)nn1C`, the Percent Effect in [1] was -4.88%; in assay [2] it was 23.7%; in assay [3], -11.3%; in [4] it was -0.847%; in the assay on Trypanosoma cruzi, 3.01%; in assay [5], 3.45%. For the same compound, the Percent Effect is 7.18% in assay [6]; -15.7% in the assay filed under Homo sapiens; 6.37% in [7]; 21.9% in [8]; -13.8% in [9].

As for `Cc1cc(C(=O)N2CCC(c3nccn3Cc3ccncc3)CC2)no1`, the Percent Effect in [1] is -4.98%; in [2], 8.22%; in [3] it was 5.77%; in assay [4] it was -7.08%; in the assay on Trypanosoma cruzi, -0.979%; in assay [5] it was 5.46%. Further, the Percent Effect was 12.6% in assay [6]; 7.62% in the assay listed under Homo sapiens; 8.6% in assay [7]; 15% in assay [8]; -1.03% in assay [9].

For the compound `CCc1c(C)nc2n(c1=O)CC(C(=O)Nc1nccs1)CS2` (stereo unspecified), the Percent Effect in assay [1] was -7.87%; in assay [2] it was 13%; in assay [3], -4.33%; in assay [4] it was -3.77%; in the assay with Trypanosoma cruzi it was 5.62%; in [5], 5.81%. Besides, the Percent Effect was 7.31% in assay [6]; 4.32% in the assay listed under Homo sapiens; 3.17% in assay [7]; 14.1% in assay [8]; -7.44% in assay [9].

For `Cc1nc(CN2CCOC(Cn3cncn3)C2)nc2ccccc12` (stereo unspecified), the Percent Effect in assay [1] was -1.64%; in assay [2], -2.6%; in [3], 3.13%; in [4], 0.385%; with Trypanosoma cruzi it was 3.04%; in assay [5] it was -1.05%. For the same compound, the Percent Effect is 9.62% in assay [6]; -20.1% in the assay listed under Homo sapiens; 5.71% in [7]; 0% in assay [8]; -15.8% in assay [9].

Consider `CN(CCn1cccn1)S(=O)(=O)N1CCCC1c1ccco1` (stereo unspecified), for which the Percent Effect was 1.7% in assay [1]; -5.41% in [2]; -2.17% in assay [3]; -0.333% in assay [4]; -5.48% in the assay on Trypanosoma cruzi; 9.43% in [5]. For the same compound, the Percent Effect is -3.05% in assay [6]; 13.8% in the assay filed under Homo sapiens; -0.99% in [7]; -6.1% in assay [8]; 3.02% in assay [9].

In the case of `COCC1Cn2nnc(-c3cnn(C)c3)c2CN1Cc1ccc(C)s1` (stereo unspecified), the Percent Effect in [1] is -0.562%; in [2], 10.8%; in assay [3], 12%; in assay [4], -1.82%; in the assay on Trypanosoma cruzi it was 1.37%; in assay [5], 18.3%. Besides, the Percent Effect is -0.0845% in assay [6]; 48.1% in the assay listed under Homo sapiens; 6.93% in assay [7]; 6.1% in assay [8]; -4.26% in [9].

Consider `CC(=O)Nc1nc(C(=O)NC(C)c2ccc(F)cc2)cs1` (stereo unspecified), for which the Percent Effect in [1] was -2.72%; in assay [2], 15.6%; in [3], 16.6%; in assay [4] it was -7.49%; with Trypanosoma cruzi it was 6.76%; in assay [5] it was -9.05%. The Percent Effect is 11.1% in [6]; -15.4% in the assay listed under Homo sapiens; 8.57% in assay [7]; 21.2% in assay [8]; -24.3% in assay [9].

Turning to `CCC1CN(CC(=O)N2CCC2)CCN1CCOC` (stereo unspecified), the Percent Effect was -2.71% in assay [1]; 13.5% in assay [2]; -12.7% in [3]; 13.2% in [4]; 3.49% in the assay on Trypanosoma cruzi; -8.82% in [5]. Further, the Percent Effect in [6] is 7.03%; in the assay filed under Homo sapiens, 1.78%; in assay [7], 8.37%; in assay [8] it was 28.4%; in assay [9], -9.71%.

Turning to `O=C(Cc1cccc(Cl)c1)N[C@@H]1CCNC[C@H]1O`, the Percent Effect in [1] is -6.4%; in assay [2], 18.9%; in [3] it was -5.86%; in assay [4], 31.3%; in the assay on Trypanosoma cruzi, 4.2%; in assay [5], 19.1%. In addition, the Percent Effect in [6] was 9.7%; in the assay filed under Homo sapiens, 0.775%; in assay [7], 5.38%; in assay [8] it was 16.1%; in [9], -13.7%.
